# Only some compounds are listed: those with a hit (about 9.2% of all), similar ones and a draw of the others.
# SMN2 splice up – SMN2 splice variant enhancement; HEK293 SMN2-luciferase splicing reporter, luminescence, 30-36 h; Potency, µM (titrated, usually from 46.1 µM), most hits filed as activators; 210,000 compounds, 2.8% hits; further: nearly all actives have a fitted effect of over 55% in size
#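 HEK293 cells carry an SMN2 […]–luciferase reporter in which exon 7 inclusion puts luciferase in frame. Cells were plated 10-12 h before compound addition, then incubated 30-36 h at 37C. ONE-Glo luminescence was read; sodium butyrate at 4.5 mM final served as control.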
# Rab9 prom act – activators of Rab9 promoter | Huh7 Rab9 promoter-luciferase reporter, luminescence, 24 h | Potency, µM (doses to about 9.22 µM), hits mostly activators | 320,000 compounds, 2.8% hits; further: nearly all actives have a fitted effect of over 60% in size
#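 Cells were plated at 1500 per well in reduced-serum medium with 10% FBS and left 2 h. Compound in DMSO was then added for 24 h at 37 °C. Reporter signal was read by luminescence after 10 min with luciferase detection reagent.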
# FLuc counter – firefly luciferase modulation, counter-screen for miR-21 project; P08659; purified FLuc, Km substrates, luminescence inhibition; Potency, µM (highest dose often 57.5 µM), hits mostly inhibitors; 360,000 compounds, 6.9% hits; further: nearly all actives have a fitted effect of over 55% in size
# Target sequence (P08659 whole entry, looked up): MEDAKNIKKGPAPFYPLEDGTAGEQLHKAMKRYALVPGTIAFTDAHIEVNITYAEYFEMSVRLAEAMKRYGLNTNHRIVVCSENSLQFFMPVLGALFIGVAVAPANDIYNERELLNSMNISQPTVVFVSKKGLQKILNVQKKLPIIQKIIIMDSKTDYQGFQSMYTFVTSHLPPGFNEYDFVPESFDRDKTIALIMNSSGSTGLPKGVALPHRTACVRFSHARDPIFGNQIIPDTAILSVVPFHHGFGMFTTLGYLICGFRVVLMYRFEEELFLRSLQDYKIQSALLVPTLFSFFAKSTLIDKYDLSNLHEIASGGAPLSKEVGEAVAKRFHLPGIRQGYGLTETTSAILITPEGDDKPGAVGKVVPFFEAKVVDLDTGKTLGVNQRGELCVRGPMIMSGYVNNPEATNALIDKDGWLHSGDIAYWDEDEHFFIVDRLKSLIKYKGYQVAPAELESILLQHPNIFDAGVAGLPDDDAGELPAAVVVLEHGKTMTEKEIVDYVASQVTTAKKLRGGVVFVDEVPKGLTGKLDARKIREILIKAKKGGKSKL
#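 Purified P. pyralis luciferase (10nM final) with 10uM D-luciferin and 10uM ATP (Km levels) in 50mM Tris acetate pH 7.5, 10mM Mg acetate, 0.01% Tween-20, 0.05% BSA; qHTS 6-point titration, ~60 µM downward; luminescence read.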
# ELG1 genotoxic – inducers of genotoxicity in HEK293T ELG1-luciferase cells | HEK293T ELG1-luciferase reporter, luminescence, 16 h | Potency, µM (titrated, usually from 46 µM), actives largely listed as activators | 330,000 compounds, 1.3% hits | AID 504466; further: nearly all actives have a fitted effect of over 60% in size
#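 Step 1: seed 2,000 HEK293T ELG1-luciferase cells per well. Step 2: add compound or DMSO, incubate 16 hr at 37 °C. Step 3: ONE-Glo, 30 min at room temperature, read luminescence.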
# ELG1 repair inh – blocks ELG1-dependent DNA repair in HEK293T cells | Potency, µM (highest dose often 46.1 µM), actives largely listed as inhibitors | HEK293T ELG1-luciferase reporter, luminescence, 16 h; DNA damage induced by 5-fluorouridine | 330,000 compounds, 2.3% hits; further: nearly all actives have a fitted effect of over 55% in size
#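 In this reporter screen, reduction of luminescence relative to DMSO vehicle indicated activity. Compounds and 5-fluorouridine were added together to 2,000 cells per well, incubated for 16 hr at 37 °C, then developed with ONE-Glo.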
# NPC1 promoter act – activators of NPC1 promoter; Huh7 NPC1 promoter luciferase reporter, 24 h; Potency, µM (highest dose often 9.22 µM), hits mostly activators; 320,000 compounds, 2.4% hits; further: nearly all actives have a fitted effect of over 60% in size
#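 Stable NPC1-promoter luciferase Huh7 line; cpd (DMSO) 24 h, 37 °C, 5% CO2; Amplite luciferase reagent 10 min RT; luminescence readout. qHTS format.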
# A number is an active result; – = inactive; ? = inconclusive; · = not tested or not shown; [ ] = dose if it differs, or a comment. The call rests on the fitted dose curve; in most records, active means well fitted curve in the direction sought with a large enough effect; inconclusive means small, poorly fitted or top-dose-only effect, or another doubt; inactive means no such curve, though single readings can be large; an effect the other way counts as inactive or inconclusive.
SMILES,SMN2 splice up,Rab9 prom act,FLuc counter,ELG1 genotoxic,ELG1 repair inh,NPC1 promoter act
CC(C)Oc1ccc(C(=O)/C=C2/C(=O)Nc3ccccc32)cc1,·,–,5.4µM,?,–,–
O=S(=O)(Nc1ccc(O)c2ccccc12)c1cccs1,·,–,–,–,9.2µM,–
Cc1ccc(NC(=O)C2CCN(c3ncccn3)CC2)cc1F,–,·,–,·,·,·
Cc1ccc(OCc2cc(C(=O)N3CCN(C4CCCC4)CC3)no2)cc1C,·,–,?,–,?,–
CCN(C(=O)C1CCCN(c2ncnc3c2nc2n3CCCCC2)C1)c1cccc(Cl)c1 (stereo not drawn),·,–,–,–,21µM,–
Cc1cc(C)cc(NC(=O)Nc2cccs2)c1,–,·,9.53µM,·,·,·
COc1ccc(NC(=O)CN2C(=O)NC3(CCCC3)C2=O)cc1OC,·,–,–,–,–,–
O=C1N=C(N2CCCC2)S/C1=C\c1cn[nH]c1-c1ccccc1,–,–,–,–,–,–
O=C(Cc1ccccc1)Nc1ccc(NC(=O)c2ccco2)cc1,·,–,?,?,–,–
CCCCc1c(O)nc(SC2CC(=O)N(c3ccc(C(=O)OCC)cc3)C2=O)[nH]c1=O (stereo not drawn),·,–,21µM,–,–,–
COc1ccc2nc(N(Cc3cccnc3)C(C)=O)sc2c1,·,·,–,·,·,·
O=C(N/N=C/c1ccoc1)c1ccc(Cl)cc1,·,–,?,–,–,–
CNS(=O)(=O)c1cn(CC(=O)Nc2ccc(OC)c(Cl)c2)cc1S(=O)(=O)NC,·,·,–,·,·,·
CCn1cc(C(=O)OCC(=O)Nc2cccc(Cl)c2C)c(=O)c2ccc(C)nc21,–,·,–,·,·,·
O=C(/C=C/Nc1ccc(F)c(Cl)c1)c1ccco1,?,–,5.4µM,4.1µM,?,–
CN1CCc2c(n(CC(O)CN3C(=O)c4ccccc4S3(=O)=O)c3ccccc23)C1=O (stereo not drawn),–,–,–,–,15µM,–
O=C(N/N=C/c1ccoc1)c1cc(O)cc(O)c1,·,–,?,–,?,–
Cc1ccc(-n2ncc3c(N4CCN(C)CC4)ncnc32)cc1C,·,·,4.3µM,·,·,·
Cc1cc(C)c2c(N)c(C(=O)NN)sc2n1,·,–,–,–,?,–
COc1cccc(NC(=O)COc2cc(O)c3c(c2)OC(C)(C)CC3=O)c1,·,?,4.3µM,–,?,?
O=C(c1cccc(F)c1)N1CCc2ccccc2C1,?,–,?,–,–,–
COc1ccc(-c2cc(C(F)(F)F)n3ncc(C(=O)N(C)Cc4ccccc4)c3n2)cc1,–,–,–,–,15µM,–
O=c1oc(-c2cccs2)nc2ccc(Br)cc12,–,–,?,–,?,–
Cc1ccc2nc(-c3ccc(NC(=O)c4ccccc4S(C)(=O)=O)cc3)sc2c1,·,·,21µM,·,·,·
O=C(CNS(=O)(=O)c1ccc(Cl)cc1)N1CCN(c2ccc(F)cc2)CC1,·,·,·,–,23.1µM,·
SMILES,SMN2 splice up,Rab9 prom act,FLuc counter,ELG1 genotoxic,ELG1 repair inh,NPC1 promoter act
O=C(N/N=C/c1ccc(-c2ccccc2C(=O)O)o1)c1cccs1,–,–,13µM,–,?,–
N#C/C(=C\c1cccc(Cl)c1)C(=O)c1ccccc1,·,–,?,–,–,–
O=C(CNC(=O)c1ccc(-c2ccccc2)cc1)Nc1ccc(S(=O)(=O)Nc2ncccn2)cc1,·,–,17µM,–,–,–
COc1ccccc1-c1cc(C(=O)N/N=C\c2cnn(C)c2C)c2ccccc2n1,–,–,–,–,?,–
COc1cc(CNc2ncnc3c2[nH]c2ccc(C)cc23)cc(OC)c1,·,–,26.9µM,–,20.6µM,–
COc1cc(/C=N\NC(=O)c2ccc(-c3ccccc3)cc2)cc(Br)c1O,·,–,11µM,–,–,–
COc1ccc(/C=N/Nc2nc(C)nc(N)n2)cc1,·,–,17µM,–,?,–
COc1ccc(CC(=O)NCC(c2ccc(N(C)C)cc2)N2CCOCC2)cc1OC (stereo not drawn),·,·,–,·,·,·
Cc1ccnc(NC(=S)NC(=O)c2cccs2)c1,6.31µM,0.794µM,4.26µM,2.06µM,?,1.58µM
COc1cccc(NC(=O)COc2ccc3c(c2)CCC3)c1,–,–,15µM,–,?,–
COc1ccc(S(N)(=O)=O)cc1C(=O)OCC(=O)Nc1sccc1C#N,·,·,·,–,–,·
COc1ccc(NC(=O)N(Cc2cc3cc(OC)ccc3[nH]c2=O)CC2CCCO2)cc1 (stereo not drawn),–,–,–,–,10.3µM,–
Cc1ccc2nc(NC(=O)COc3ccc(F)cc3)sc2c1,·,·,–,·,·,·
O=C(Nc1ccc(Cl)cc1)N(Cc1nc2ccccc2c(=O)[nH]1)Cc1cccs1,–,–,–,–,18µM,–
COc1ccc(/C=N/Nc2nonc2N)cc1OC,–,–,?,–,?,–
O=C(CC(C(=O)O)c1ccccc1)c1cccs1 (stereo not drawn),·,–,–,–,–,–
Cc1nc2ccccc2n1CC(=O)NCc1ccccc1,·,–,–,?,–,–
Cc1nc2ccccc2c(=O)n1-c1ccc(NC(=O)c2cccc([N+](=O)[O-])c2)cc1,·,·,–,·,·,·
CCc1ccc(S(=O)(=O)Nc2cc3c(cc2C)n(C)c(=O)n3C)cc1,·,–,–,?,?,–
COc1ccc(CCNC(=O)c2ccc(Cl)cc2Cl)cc1,–,–,16.9µM,–,–,–
C=CCCC(=O)Nc1nc(C)c(-c2csc(Nc3ccc(Cl)cc3Cl)n2)s1,–,–,27µM,–,–,–
Cc1csc(NC(=O)c2ccoc2C)n1,13µM,?,?,?,?,?
Cc1cc(C(=O)COC(=O)c2cc(Cl)ccc2N)c(C)n1Cc1ccco1,14µM,2.5µM,2.4µM,9.2µM,?,3.5µM
COc1cc(C(=O)NC(C)C2CC3CCC2C3)cc(OC)c1OC (stereo not drawn),·,–,–,–,–,–
O=C(/C=C/Nc1ccccc1F)c1cccs1,2µM,3.98µM,0.239µM,?,?,?
SMILES,SMN2 splice up,Rab9 prom act,FLuc counter,ELG1 genotoxic,ELG1 repair inh,NPC1 promoter act
Cc1ccc(S(=O)(=O)Nc2cccc3ncccc23)cc1,·,–,–,–,–,–
O=C(CS(=O)(=O)c1ccccc1)Nc1ccccn1,–,–,–,–,–,–
O=C(c1ccc(CS(=O)(=O)c2ccc(Br)cc2)o1)N1CCN(c2ccccn2)CC1,–,–,–,–,18µM,–
Cc1ccc2nc(N(Cc3cccnc3)C(=O)c3ccc4c(c3)OCCO4)sc2c1,·,·,–,·,·,·
O=C(N/N=C/c1cccc(O)c1)N/N=C/c1cccc(O)c1,·,–,5.4µM,–,–,–
CC(=O)c1c(C)[nH]c(C(=O)OCC(=O)Nc2ccc(Cl)c(S(=O)(=O)N(C)C)c2)c1C,·,–,–,–,12µM,–

# Screens as filed in PubChem.
